The entries come from a sample that favours hits as a whole.
Pf Dd2 growth = qHTS Primary assay for Inhibitors of Plasmodium falciparum Dd2 growth in vitro; Potency, µM (series often up to 28.9 µM), for inactives: at the highest dose activity, negative = inhibition, usual class: inhibitors; 120,000 tested, 4.3% active; P. falciparum Dd2 growth, SYBR Green, 72 h; active = well fitted inhibition curve with a large enough effect;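 also: plate controls were DMSO vehicle for no effect and reference drug for full effect; nearly all actives have a fitted effect of over 65% in size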
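Infected erythrocytes (Dd2, 0.3% parasitemia, 2.5% hematocrit final) are added to compound in RPMI-1640/Albumax II medium, grown 72 h at 37C in low oxygen, then lysed with saponin/Triton-X containing SYBR Green and read by fluorescence.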
* = called active by the depositor; i = inactive; [ ] = dose if it differs, or a comment. Potency is read from the fitted curve at half-maximal effect.

SMILES	Pf Dd2 growth
C[S+](=O)([O-])c1ccc(-c2nc(C(=O)N3CCN(c4ncccn4)CC3)n3ccncc23)cc1	11.2µM*
Cc1ccccc1-n1c(SCc2ccc(Cl)cc2)nc2[nH]ncc2c1=O	10µM*
Cc1nn(CCC#N)c(C)c1[C@@H]1C=C[C@@H](NCc2ccc(F)cc2)C1	-15.7%[44.1 µM]
O=C1NCC(=O)N2CCN(C3CCN(Cc4ccco4)CC3)CC12 (stereo not given)	5.0%
CCc1nncn1C1CCN(C(=O)c2cc(F)ccc2F)CC1	-10.7%
CCC1Oc2ccc(NC(=O)Cc3ccccc3)cc2CN(Cc2cccc(OC)c2)C1=O (stereo not given)	-17.6%
Cc1ccc(NC(=O)Cn2cc(C(=O)c3ccco3)c3ccccc32)c(C)c1	-19.4%
Cc1ccc(Cl)cc1NC(=O)c1nnn(Cc2ccccc2)c1N	1.12µM*
O=C(N[C@@H]1CN(C(=O)NC2CCCCC2)CCC[C@H]1O)c1ccc(OCCN2CCOCC2)cc1	-24.9%
COc1ccc(-c2nnc(C[C@@H]3C[C@@H](C(C)C)[C@H](CN4CCN(C)CC4)C=C3C)o2)cc1	i
CCOC(=O)N1CCc2c(sc(NCc3cc(OC)ccc3OC)c2C(=O)Nc2cc(OC)ccc2OC)C1	11.2µM*
COc1ccc(OC)c(CNC(=O)c2ccc3c(c2)N(C)C2CCCCN2C3=O)c1 (stereo not given)	i
O[C@@H]1C[C@@H](c2nc(-c3ccc(C(F)(F)F)cc3)no2)N(Cc2cccc(OC(F)(F)F)c2)C1	i
COc1ccc(C2C=C(c3ccc(Cl)cc3)Nc3nc(-c4ccc(Cl)cc4)nn32)cc1 (stereo not given)	0.1µM*
COc1ccc(CNCCN2CCCC2)cc1	-8.9%[44.1 µM]
CCOC(=O)c1c(NC(=O)c2ccccc2OCC)sc2c1CCC(CC)C2 (stereo not given)	89.0%
Cc1nc([C@@H]2CN(C3CCN(CCc4ccccc4)CC3)C[C@H]2C(N)=O)n[nH]1	18.1%
O=C(c1ccccc1OCC1CCCN(Cc2ccc(O)c(F)c2)C1)N1CCCCC1 (stereo not given)	-24.0%
CCc1nnc2ccc(NC3CC3)nn12	1.8%
O=C(Cn1nc2c(cc1=O)CCCC2)N1CCN(Cc2ccccc2Cl)CC1	-3.2%
COCCCNC(=O)CN1CCCc2nc(-c3ccncc3)ncc2C1=O	-10.5%
COCc1nncn1C1CCN(S(=O)(=O)c2ccc(OC)c(Cl)c2)CC1	i
Cc1cnc(C(=O)NCC2CCCCC(=O)N2)cn1 (stereo not given)	4.6%
O=C(CSc1nc(-c2ccc(Cl)cc2)nc2c1Cc1ccccc1O2)N1CCCCC1	32.9%
COCC(=O)N1CCN(C)CC1C(=O)N1CCc2nc[nH]c2C1 (stereo not given)	-0.9%
SMILES	Pf Dd2 growth
COCc1nc(C2CC(N)C2)cc(N2CCN(S(=O)(=O)N(C)C)CC2)n1 (stereo not given)	-7.2%
CC1=C[C@@H](CN(C)CCO)[C@H](C(C)C)C[C@H]1Cc1nnc(-c2ccc(N(C)C)cc2)o1	2.51µM*
Cc1ccc(N2C(=O)N(CC(=O)C(C)(C)C)c3ccccc3S2(=O)=O)cc1C	-11.3%
CC(=O)Nc1ccc([C@@H](O)[C@H]2COCC(=O)N2CC(C)C)cc1	-14.1%[44.1 µM]
Cc1ccc(-n2cc(-c3ccccc3)c3c(N4CCC(C)CC4)ncnc32)cc1Cl	48.3%
Cc1noc(C)c1-c1cnc(Nc2ccc(Cl)cn2)c2c1CCO2	-15.9%[44.1 µM]
COc1ccc([C@H]2C[C@@H](O)[C@@H](O)[C@@H]2NC(=O)c2ccc(C(F)(F)F)cc2)cc1	-19.2%[44.1 µM]
CC1CCCN(c2ncnc3c2CN(c2ccc(Cl)cc2)C(=O)CN3C)C1 (stereo not given)	10µM*
CC(=O)N1CCCC1c1nc(C2CN(C(=O)c3ccsc3)C2)no1 (stereo not given)	-18.8%
Cc1cnc(C(=O)N2CC(N(C)Cc3cccnc3)C2)cn1	1.4%
COc1ccc(-c2nc3c(c(SCC(=O)Nc4ccccc4F)n2)Cc2cc(C)ccc2O3)cc1	18.5%
O=C(NCC1CCOCC1)c1c[nH]c2ccccc12	55.8%
O=C(NCc1ccccc1)C1Cn2cccc2C(=O)N1Cc1cccnc1 (stereo not given)	7.5%
COc1ccc(-c2ccccc2NC(=O)C2CCCN(Cc3ccccc3O)C2)cc1 (stereo not given)	2.82µM*
COc1ccc(CN2C(=O)CO[C@H]3CN(CC4CC4)C[C@H]32)cc1	i
COC(=O)c1c(NC(=O)COc2ccc(Cl)cc2C)sc2c1CCCCC2	19.0%
COc1ccc(-c2cn3c(n2)sc2cc(C(=O)NCc4cccc(F)c4)ccc23)cc1	19.7%
N#Cc1cccc(C(=O)N2CCCCCCNC(=O)CC2c2ccccc2)c1 (stereo not given)	-28.7%
COc1ccc(-c2nc3n(n2)C(=O)CC(c2ccc(Cl)cc2)S3)cc1 (stereo not given)	39.2%
CCOC(=O)c1cccc(NC(=O)N2CC=C(c3c[nH]c4ccccc34)CC2)c1	6.31µM*
CCC(=O)N1CCc2cc(Br)cc(S(=O)(=O)NCCc3ccc(C)cc3)c21	i
CC(C)CCN1C[C@H]2[C@H](C1)[S+](=O)([O-])C(C)(C)C(=O)N2Cc1ccc(O)cc1	-12.5%[44.1 µM]
CCNc1ncc(CN2CCCC(CCc3cccc(C(F)(F)F)c3)C2)cn1 (stereo not given)	7.94µM*
C[S+](=O)([O-])N1CCCC2(C1)C(=NC1CCCC1)NC(=O)N2c1cc(F)cc(F)c1 (stereo not given)	i
COc1cccc(C(=O)N2CCOc3ccc(CN4CCCCC4)cc3C2)c1	i
SMILES	Pf Dd2 growth
Cc1ccc(CN2CCCCC23Cc2ccccc2CNC3=O)cc1C (stereo not given)	7.94µM*
CCC(=O)Nc1cc(C(=O)NCc2ccc(N3CCN(C)CC3)cc2)c2ccc(C)nc2c1	10µM*
FC(F)(F)c1cccc(C2=NOC3(CCCN(Cc4cccs4)C3)C2)c1 (stereo not given)	-18.4%
CCC(C)NC(=O)c1ccc2c(c1)sc1nc(-c3ccc(OC)cc3)cn12 (stereo not given)	-15.2%
COc1ccc(NC(=O)NCc2c(-n3cccc3)sc3c2CCCC3)c(OC)c1	9.4%
COCCN1CC(CO)C2(CCN(Cc3cccc(C#N)c3)CC2)C1 (stereo not given)	-6.6%
CCn1cc(-c2ccncc2)cc1C(=O)NCc1ccc(SC)cc1	i
CS(=O)(=O)N1C[C@@H]2CN(C(=O)NC3CCCC3)C[C@]2(C(=O)O)C1	6.8%
COc1ccc(CNC(=O)c2cc(Nc3ccc(OC)cc3OC)nc3ccccc23)cc1	7.8%
COc1cccc(CN2Cc3nc(N(C)c4ccccc4)ccc3OCC2=O)c1	15.4%[44.1 µM]
CCOc1ccc(NC(=O)c2c(NC(=O)c3cccc(C)c3)sc3c2CCC3)cc1	12.7%
NCCc1cccc(CN2CCCC(COc3ccccc3F)C2)c1 (stereo not given)	2µM*
Cc1cn2nc(C(=O)N3CCC(NC(=O)c4c(F)cccc4F)CC3)cc2c(=O)[nH]1	-25.6%
CCOc1ccc(C(=O)N2CCC(Cc3nc(-c4cnccn4)no3)CC2)cc1OCC	-13.5%
Cc1nc(CN2CCN(C(=O)[C@H]3CC[C@@H](N)C3)CC2)cs1	22.3%

High-throughput results as filed in PubChem.
